High-throughput results as filed in PubChem.
Cycloheximide cs: affects cycloheximide protein synthesis inhibition readout, counter-screen; max response, %; hit rate 12% among 300,000; cell reporter, cycloheximide protein synthesis inhibition counterscreen; in the data active = max response mostly above about 13%, no sharp cut-off; inactive = mostly below about 14%; also: read at 38.3 µM for the half of the compounds with a filed dose
VACV Venus inh: inhibitors of vaccinia virus (Venus reporter). Vaccinia virus Venus reporter expression, fluorescence. Potency, µM (titrated, usually from 36.5 µM), most hits filed as inhibitors. AID 720580. hit rate 0.46% among 330,000; calls by dose curve; tested in A549 cells; also: nearly all actives have a fitted effect of over 30% in size
VACV mCherry inh: vaccinia inhibition (mCherry reporter); Vaccinia virus mCherry reporter infection, fluorescence; Potency, µM (series often up to 36.5 µM), most hits filed as inhibitors; hit rate 0.63% among 310,000; AID 720579; calls by dose curve; tested in A549 cells; also: nearly all actives have a fitted effect of over 35% in size
Lassa entry inh: blocks Lassa virus binding to or entry into cells; Lassa virus pseudotype entry inhibition, cell reporter; hit rate 1.2% among 300,000; AID 540256; Potency, µM (highest dose often 37.9 µM), most hits filed as inhibitors; calls by dose curve; tested in HEK293 cells; also: nearly all actives have a fitted effect of over 50% in size
Shiga inhibitor: Shiga toxin inhibition | Vero cells, Shiga toxin protein synthesis inhibition reporter | hit rate 9.2% among 290,000 | inhibition, % at 38.7 µM | AID 2315; in the data active = inhibition mostly above about 28%, no sharp cut-off; inactive = mostly below about 43%
MARV entry inh: Marburg virus entry inhibition; Marburg virus pseudotyped entry inhibition, cell reporter; Potency, µM (titrated, usually from 37.8 µM), hits mostly inhibitors; hit rate 1.8% among 300,000; calls by dose curve; tested in HEK293 cells
Hits are given with their value; [ ] = dose if it differs, or a comment. Only a selection was taken, and hits are over-represented in it overall.

Results for CN1CCC(NC(=O)NC2CCCCC2)CC1 ?
Cycloheximide cs: inactive; VACV Venus inh: inactive; VACV mCherry inh: inactive; Lassa entry inh: inactive; Shiga inhibitor: inactive; MARV entry inh: inactive

What do the screens show for `O=C(CCn1c(=O)oc2ccccc21)Nc1cccc(Br)c1`?
Cycloheximide cs: inactive; VACV Venus inh: inactive; VACV mCherry inh: inactive; Lassa entry inh: inactive; Shiga inhibitor: inactive; MARV entry inh: inactive

How did CC(=O)c1ccc(NC(=O)Nc2ccc(S(=O)(=O)N3CCCC3)cc2)cc1 do in these assays?
Cycloheximide cs: inactive; VACV Venus inh: inactive; VACV mCherry inh: inactive; Lassa entry inh: inconclusive; Shiga inhibitor: inactive; MARV entry inh: inactive

Results for O=[N+]([O-])c1ccc(CNc2cccc(Cl)c2)s1 ?
Cycloheximide cs: inactive; VACV Venus inh: inactive; VACV mCherry inh: inactive; Lassa entry inh: inactive; Shiga inhibitor: inactive; MARV entry inh: inconclusive

How did Cn1c2ccccc2c(=O)c2ccc(-c3ccc4c(c3)OCO4)cc21 do in these assays?
Cycloheximide cs: 31; VACV Venus inh: inactive; VACV mCherry inh: inactive; Shiga inhibitor: 46

What do the screens show for `O=C(c1cnn2c(C(F)(F)F)cc(-c3cccs3)nc12)N1CCN(C(c2ccccc2)c2ccccc2)CC1`?
Cycloheximide cs: inactive; VACV Venus inh: inactive; Lassa entry inh: inconclusive; Shiga inhibitor: inactive; MARV entry inh: 13µM

How did c1ccc(COc2ccc(CNCc3cccnc3)cc2)cc1 do in these assays?
Cycloheximide cs: 29.7; VACV Venus inh: inactive; VACV mCherry inh: inactive; Lassa entry inh: inactive; Shiga inhibitor: inactive; MARV entry inh: inconclusive

How did CN=C1S/C(=C\c2ccc(SC)cc2)C(=O)N1C do in these assays?
Cycloheximide cs: 33; VACV Venus inh: inactive; VACV mCherry inh: inactive; Lassa entry inh: inconclusive; Shiga inhibitor: 56; MARV entry inh: inactive

Results for O=C(OCc1nc2ccccc2s1)c1cccs1 ?
Cycloheximide cs: 52; Lassa entry inh: inactive; Shiga inhibitor: 92; MARV entry inh: inactive

What do the screens show for `COc1ccc(N(CC(=O)NCC2CCCO2)S(=O)(=O)c2ccccc2)cc1OC` (stereo not given)?
Cycloheximide cs: inactive; VACV Venus inh: inactive; VACV mCherry inh: inactive; Lassa entry inh: inactive; Shiga inhibitor: inactive; MARV entry inh: inactive

How did COc1ccc(N=c2cc(-c3ccc(O)cc3)oc3ccccc23)cc1 do in these assays?
Cycloheximide cs: 42; VACV Venus inh: inactive; VACV mCherry inh: inconclusive; Lassa entry inh: inactive; Shiga inhibitor: 12; MARV entry inh: inactive

How did CCOC(=O)C1CCCCN1C(=O)c1cnn(-c2nccc(-c3cc(C)sc3C)n2)c1C1CC1 (stereo not given) do in these assays?
VACV Venus inh: inactive; VACV mCherry inh: inactive

What do the screens show for `O=C(CN1CCN(Cc2ccc(Cl)cc2)C1=O)NCCCN1CCN(c2ccc(F)cc2)CC1`?
Cycloheximide cs: inactive; Lassa entry inh: inactive; Shiga inhibitor: inactive; MARV entry inh: 13µM

What do the screens show for `CC1CCCN(c2ccc([N+](=O)[O-])s2)C1` (stereo not given)?
Cycloheximide cs: 16; VACV Venus inh: inactive; VACV mCherry inh: inactive; Shiga inhibitor: inactive

What do the screens show for `COc1cc(C2C(C#N)=C(N)N(Nc3ccccc3)C3=C2C(=O)CC(C)(C)C3)ccc1OCc1cccc(F)c1` (stereo not given)?
Cycloheximide cs: inactive; VACV Venus inh: inconclusive; Lassa entry inh: inconclusive; Shiga inhibitor: inactive; MARV entry inh: 1.8µM

Results for CCN(CC)c1nc2c(S(=O)(=O)c3ccc(C)cc3)nnn2c2ccsc12 ?
VACV Venus inh: inactive; VACV mCherry inh: inactive; Lassa entry inh: inactive

Results for Cc1ccc(Nc2nc(-c3ccccc3)c(CC(=O)O)s2)cc1 ?
Cycloheximide cs: 47; VACV Venus inh: inactive; VACV mCherry inh: inconclusive; Lassa entry inh: inactive; Shiga inhibitor: 82; MARV entry inh: inactive

What do the screens show for `COc1ccc(Br)cc1CNC(=O)c1ccc(-n2c(C)cc3c2CCC(C)C3)cc1` (stereo not given)?
VACV Venus inh: inactive; VACV mCherry inh: inactive; Lassa entry inh: inconclusive

Results for COc1ccc([C@H]2CN(Cc3ccccc3)C(=O)[C@@H]2CC(=O)Nc2ccccc2)cc1 ?
VACV Venus inh: inactive; VACV mCherry inh: inconclusive

Results for CC=COC(=O)N[C@@H](c1ccccc1)[C@]1(C(C)=O)CCOC1=O ?
MARV entry inh: inactive

Results for CC(=O)OC[C@H]1O[C@H](CC=NO[C@H](C)c2cn([C@H](CO)Cc3ccccc3)nn2)C=C[C@@H]1OC(C)=O ?
Lassa entry inh: inactive; MARV entry inh: inactive

How did Cc1ccc(C2/C(=C(/O)c3cnn(-c4ccccc4)c3C)C(=O)C(=O)N2CCN2CCOCC2)o1 (stereo not given) do in these assays?
Cycloheximide cs: 56; VACV Venus inh: inactive; Lassa entry inh: inconclusive; Shiga inhibitor: 75; MARV entry inh: inactive

Results for N#CC(C(=O)O)=C1CCCC1 ?
Cycloheximide cs: inactive; VACV Venus inh: inactive; Lassa entry inh: inactive; Shiga inhibitor: inactive; MARV entry inh: inactive

How did O=C(CCCCCNC(=O)c1ccccc1)N/N=C/c1ccccc1O do in these assays?
Cycloheximide cs: 25.1; VACV Venus inh: inactive; VACV mCherry inh: inactive; Lassa entry inh: inconclusive; Shiga inhibitor: inactive; MARV entry inh: inactive

How did CCOc1ccc(C2C(C(=O)c3ccco3)=C(O)C(=O)N2CCCn2ccnc2)cc1OC (stereo not given) do in these assays?
Cycloheximide cs: 16; VACV Venus inh: inactive; VACV mCherry inh: inconclusive; Lassa entry inh: inactive; Shiga inhibitor: inactive; MARV entry inh: inactive

What do the screens show for `CN(c1ccccc1)S(=O)(=O)c1ccc(NC(=O)c2ccccc2)cc1`?
Cycloheximide cs: inactive; VACV Venus inh: inactive; VACV mCherry inh: inactive; Lassa entry inh: inconclusive; Shiga inhibitor: active; MARV entry inh: inactive

Results for COc1cc(/C=N/Nc2nc(N3CCCC3)nc(N3CCCC3)n2)ccc1O ?
Cycloheximide cs: inactive; Lassa entry inh: inactive; Shiga inhibitor: inactive; MARV entry inh: inactive

What do the screens show for `CC1CC(C)CN(Cc2nc(N)nc(Nc3ccc4ccccc4c3)n2)C1` (stereo not given)?
Cycloheximide cs: inactive; VACV Venus inh: inconclusive; VACV mCherry inh: inconclusive; Lassa entry inh: inconclusive; Shiga inhibitor: inactive; MARV entry inh: inconclusive

What do the screens show for `C(=C\c1cccs1)/c1ccccn1`?
VACV Venus inh: inconclusive; VACV mCherry inh: inactive

Results for COc1cc(CNc2ccc(CNc3ncn[nH]3)cc2)ccc1OCc1ccccc1 ?
Cycloheximide cs: 48; VACV Venus inh: inactive; VACV mCherry inh: inconclusive; Lassa entry inh: inactive; Shiga inhibitor: 40; MARV entry inh: inconclusive

How did Cc1c2c(c(O)c3c(O)cccc13)C(=O)O[C@H]2C1C(N(C)C)C(O)=C(C(N)=O)C(=O)[C@H]1O (stereo not given in full) do in these assays?
Cycloheximide cs: inactive; Shiga inhibitor: inactive

What do the screens show for `O=C(/C=C\Nc1ccc2c(c1)OCO2)c1cccs1`?
Cycloheximide cs: 6.9; VACV Venus inh: inactive; VACV mCherry inh: inactive; Lassa entry inh: inconclusive; Shiga inhibitor: 66; MARV entry inh: inconclusive

How did OCCN1CCN(Cc2ccc3c(c2)CN(Cc2ccc4ccccc4c2)CCO3)CC1 do in these assays?
VACV Venus inh: inactive; VACV mCherry inh: inactive

Results for O=C(O)c1cc([N+](=O)[O-])ccc1NCc1ccccn1 ?
VACV Venus inh: inactive; VACV mCherry inh: inactive
